Screening data (PubChem)
This is a sample that favours compounds with a hit; in the whole collection about 4.5% have one here.
CSC inhib: blocks cancer stem cells; hit rate 1.1% among 300,000; cancer stem cell-like cells viability, luminescence; inhibition, % at 7.5 µM; AID 2717; in the data active = inhibition above about 75%; inconclusive = no clear call, values can overlap the other calls; tested in HMLE shEcad cells
697 NFkB inh: lowers PMA/ionomycin-induced NF-kB signal in 697 B cells. inhibition, % at 4 µM. hit rate 0.33% among 330,000. 697 B-cell NF-kB luciferase reporter, 16 h. AID 435022; in the data active = inhibition above about 35%
aSyn UTR inh: MLPCN primary screen, SNCA 5' untranslated region. alpha-synuclein 5'UTR reporter, inhibitor activity. AID 1813. inhibition, % (tested at 7.5 µM). hit rate 0.82% among 300,000; in the data active = inhibition above about 60%; inconclusive = no clear call, values can overlap the other calls;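 also: H4 neuroglioblastoma cells stably carrying SNCA 5'UTR luciferase fusion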
Mdm2 MdmX PPI: human Mdm2/MdmX binding inhibition; O15151+Q00987; hit rate 3% among 330,000; inhibition, % at 8 µM; SaOS-2 split-luciferase Mdm2/MdmX complementation, luminescence;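 active = inhibition of at least 50% at 8 µM in the primary screen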
Target sequence (O15151 whole entry, looked up): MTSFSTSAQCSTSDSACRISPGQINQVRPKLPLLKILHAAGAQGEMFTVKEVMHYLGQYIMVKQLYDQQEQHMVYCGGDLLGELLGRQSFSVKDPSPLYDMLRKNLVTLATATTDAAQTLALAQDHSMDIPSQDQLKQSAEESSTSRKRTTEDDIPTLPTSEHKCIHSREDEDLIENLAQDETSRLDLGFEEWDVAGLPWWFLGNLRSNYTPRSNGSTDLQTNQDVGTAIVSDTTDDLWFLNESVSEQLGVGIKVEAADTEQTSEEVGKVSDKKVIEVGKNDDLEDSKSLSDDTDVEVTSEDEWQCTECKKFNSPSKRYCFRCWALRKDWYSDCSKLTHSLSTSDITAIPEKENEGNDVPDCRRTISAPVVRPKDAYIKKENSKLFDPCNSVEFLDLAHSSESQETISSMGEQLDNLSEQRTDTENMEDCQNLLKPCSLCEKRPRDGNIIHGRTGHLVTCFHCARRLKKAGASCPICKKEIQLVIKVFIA
Target sequence (Q00987 whole entry, looked up): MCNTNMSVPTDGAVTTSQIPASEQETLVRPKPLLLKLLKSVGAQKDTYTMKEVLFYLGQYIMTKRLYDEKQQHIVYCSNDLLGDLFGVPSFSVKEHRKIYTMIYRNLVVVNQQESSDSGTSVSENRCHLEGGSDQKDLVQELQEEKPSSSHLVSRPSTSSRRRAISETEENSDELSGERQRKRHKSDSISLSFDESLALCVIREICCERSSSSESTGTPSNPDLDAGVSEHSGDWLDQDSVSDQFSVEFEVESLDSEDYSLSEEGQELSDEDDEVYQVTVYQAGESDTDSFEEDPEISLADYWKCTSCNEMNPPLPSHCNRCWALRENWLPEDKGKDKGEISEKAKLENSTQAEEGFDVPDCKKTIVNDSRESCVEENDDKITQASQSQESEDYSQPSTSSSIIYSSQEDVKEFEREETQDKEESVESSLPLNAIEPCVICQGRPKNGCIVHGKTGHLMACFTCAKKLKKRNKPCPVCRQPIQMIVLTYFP
Gli-Sufu block: antagonists of Gli-Sufu signaling; hit rate 0.74% among 340,000; Sufu-KO-LIGHT fibroblasts, Gli luciferase reporter luminescence; inhibition, % at 5 µM;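 active = inhibition above about 55%, limit read from the data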
Jurkat NFkB inh: lowers PMA/ionomycin-induced NF-kB signal in Jurkat cells; inhibition, % at 4 µM; AID 435003; hit rate 0.53% among 330,000; PMA/ionomycin-induced NF-kB luciferase reporter, luminescence; in the data active = inhibition above about 50%
Mdm2 MdmX conf: human Mdm2/MdmX binding inhibition, confirmed; shares compounds with Mdm2 MdmX PPI; luminescent assay; inhibition, % at 8 µM; hit rate 55% among 10,000; AID 489028; in the data active = inhibition above about 40%
Full FLuc ctr: inhibits full-length luciferase, flagging false Mdm2/MdmX hits | inhibition, % at 8 µM | SaOS-2 full-length luciferase counterscreen, luminescence | hit rate 77% among 6,200 | shares compounds with Mdm2 MdmX PPI;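 active = mean inhibition at 8 µM reaching about 37%, which flags the compound as non-specific, limit read from the data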;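 also: p53-null SaOS-2 cells with luciferase driven by a doxycycline-inducible promoter; compound on cells about two nights before reading with doxycycline added after day one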
Each line names hits and unclear results; the compound was inactive in the other large screens (follow-up assays come after a bar, where shown).

CCOC(=O)c1c(CSc2ccccc2)n(C)c2cc(Br)c(OC)c(O)c12	none
CCN(CC)C(=O)C1CCCc2c1[nH]c1ccc(Cl)cc21 (stereo not drawn)	Mdm2 MdmX PPI 84.2 | Mdm2 MdmX conf 71.5 | Full FLuc ctr inactive
COc1ccc(C(=O)NC2CCCc3c2cnn3-c2cccc(C)c2C)o1 (stereo not drawn)	Mdm2 MdmX PPI 73.7 | Mdm2 MdmX conf 48.4 | Full FLuc ctr 46.0
Cc1ccc2c(c1)-c1c(ssc1=S)C(C)(C)N2C(=O)CSc1nncn1C	none
COc1cc(C(=O)Nc2ccc(Oc3ncnc4sc(-c5ccccc5)cc34)cc2)cc(OC)c1OC	Mdm2 MdmX PPI 53 (no result: CSC inhib) | Mdm2 MdmX conf inactive
O=C(COc1ccc2ccccc2c1)NNC(=O)Cc1ccccc1	none (no result: 697 NFkB inh, Mdm2 MdmX PPI, Jurkat NFkB inh)
Cc1cccc(/C(N)=N/OC(=O)N2CCOCC2)c1	Mdm2 MdmX PPI 86 | Mdm2 MdmX conf 49 | Full FLuc ctr 105
O=C1C2C3C=CC(C3=C(c3ccccc3)c3ccccc3)C2C(=O)N1Cc1ccccc1 (stereo not drawn)	Mdm2 MdmX PPI 79 | Mdm2 MdmX conf inactive
Cc1ccccc1-c1nc(CN2CCC(C(=O)NCCC3=CCCCC3)CC2)c(C)o1	Mdm2 MdmX PPI 58 | Mdm2 MdmX conf inactive | Full FLuc ctr 76
O=C(Nc1ccccn1)c1ccc(C(=O)c2ccccc2)cc1	none
CC(C)=CCCC1(C)C=Cc2c(c(C)cc3c2[nH]c2cc(O)ccc23)O1 (stereo not drawn)	CSC inhib 92.7, Mdm2 MdmX PPI 68.8 | Mdm2 MdmX conf inactive
O=C(N/N=C/c1ccccc1O)C1CC(=O)N(c2ccc(Cl)cc2)C1 (stereo not drawn)	aSyn UTR inh 83, Mdm2 MdmX PPI 76 | Mdm2 MdmX conf 59 | Full FLuc ctr 37
N=c1c(C(=O)NC2CCCCC2)cc2c(=O)n3ccccc3nc2n1Cc1ccco1	Mdm2 MdmX PPI 56 (no result: CSC inhib) | Mdm2 MdmX conf 44 | Full FLuc ctr inactive
CCOc1cccc(C(=O)Nc2cccc(-c3nnc(-c4ccccc4)o3)c2)c1	Mdm2 MdmX PPI 51 (no result: CSC inhib) | Mdm2 MdmX conf inactive
O=C(c1ccccc1)C(CCC(CN1CCOCC1)C(=O)c1ccccc1)CN1CCOCC1 (stereo not drawn)	Mdm2 MdmX PPI 95 | Mdm2 MdmX conf 65 | Full FLuc ctr 51
Cc1cc(C)c2c(N)c(C(=O)c3ccccc3Cl)sc2n1	none
COc1cc(/C=C2\SC(=O)N(CC(=O)Nc3ccccc3F)C2=O)cc(Cl)c1O	none
CCc1cc(=O)oc2cc(C)cc(OCC(=O)NCc3ccncc3)c12	none
NC(=S)N/N=C\c1c(OCc2ccccc2Cl)ccc2ccccc12	Mdm2 MdmX PPI 53 (no result: aSyn UTR inh) | Mdm2 MdmX conf inactive
COc1ccc(CNc2nc(NCc3ccc(OC)cc3)n(C(=O)c3ccccc3[N+](=O)[O-])n2)cc1	none
N#CC(C#N)=C1C=CC=CN1/C(=C\c1ccco1)C(=O)c1ccc(Cl)cc1	none (no result: 697 NFkB inh, aSyn UTR inh, Mdm2 MdmX PPI, Jurkat NFkB inh)
CCOC(=O)[C@H]1[C@H]2COc3ccc(OC)cc3[C@@H]2N2C(=O)CN(Cc3ccc(OC)cc3)C(=O)[C@@]12C	none (no result: aSyn UTR inh)
CC(C)C1C(C#N)=C(N)Oc2n[nH]c(-c3cccs3)c21 (stereo not drawn)	none
CCN(CCCNC(=O)CCn1c(=S)[nH]c2cc3c(cc2c1=O)OCO3)c1cccc(C)c1	Mdm2 MdmX PPI 57 | Mdm2 MdmX conf inactive
Nc1ncnc2c1C(c1ccccc1)c1c(ccc3ccccc13)O2 (stereo not drawn)	Mdm2 MdmX PPI 88.0 (no result: CSC inhib, aSyn UTR inh) | Mdm2 MdmX conf 53.1 | Full FLuc ctr 62.8
Cc1cc(-c2ccc(C(C)C)c(S(=O)(=O)N3CCN(c4ccccn4)CC3)c2)on1	Mdm2 MdmX PPI 62.6 | Mdm2 MdmX conf 61.5 | Full FLuc ctr 51.5
COc1cc2c(cc1OC)CN(c1nc(CN3CCCCC3)nc3sc4c(c13)CCCC4)CC2	Mdm2 MdmX PPI 53 | Mdm2 MdmX conf 44 | Full FLuc ctr 62
CN(C)C(=O)c1ccc2c(c1[N+](=O)[O-])C(=O)c1ccccc1C2=O	none
CCC(=O)c1cc(Br)ccc1OCC(=O)N1CCN(S(=O)(=O)c2ccccc2)CC1	none (no result: CSC inhib, 697 NFkB inh, aSyn UTR inh, Mdm2 MdmX PPI, Jurkat NFkB inh)
COc1ccc(C(=O)c2cnc3ccccc3c2-c2ccccc2)cc1	Mdm2 MdmX PPI 57.0 | Mdm2 MdmX conf inactive
CO/N=C/NC(=O)NOCc1ncc(C(F)(F)F)cc1Cl	none
COc1ccc2cc(C3CC(c4ccco4)=NN3C(=O)CCC(=O)O)c(Cl)nc2c1 (stereo not drawn)	none
O=C(Nc1ccc([N+](=O)[O-])cc1)Nc1ccc(N2CCOCC2)c2nonc12	none
COC(=O)C1=C(C)N(Cc2ccccc2)C(=NCCc2cccnc2)N[C@H]1c1ccc(Br)cc1	Mdm2 MdmX PPI 85 (no result: aSyn UTR inh) | Mdm2 MdmX conf 47 | Full FLuc ctr 54
COc1ccc(Cl)cc1NC(=O)CN(C)C(=O)Cn1cnc2c1c(=O)n(C)c(=O)n2C	none
COc1ccc(C(=O)c2no[n+]([O-])c2C(=O)c2ccc(OC)cc2)cc1	Mdm2 MdmX PPI 62 | Mdm2 MdmX conf inactive
CN(C)CCCNC(=O)/C(=C/c1ccc(-c2ccc([N+](=O)[O-])cc2)o1)NC(=O)c1ccccc1	none
COc1cc(/C=C/c2onc(C)c2[N+](=O)[O-])cc(OC)c1OC	none
CN(C)C(=O)c1ccc(NC(=O)CN2C(=O)NC3(CCCc4ccccc43)C2=O)cc1 (stereo not drawn)	none
C/C(=N/NC(=O)CNC(=O)c1cccs1)c1ccco1	none
CCOC(=O)C1(CCc2ccccc2)CCN(Cc2ccc(C(=O)OC)cc2)CC1	none
COc1ccc(C2CC(=O)N(C)c3ccccc3S2)cc1 (stereo not drawn)	Mdm2 MdmX PPI 68 | Mdm2 MdmX conf 47 | Full FLuc ctr 97
C[C@@H]1CN([C@H](C)CO)C(=O)c2cc(NC(=O)Cc3ccccc3)ccc2O[C@H]1CN(C)Cc1ccc(Oc2ccccc2)cc1	Mdm2 MdmX PPI 72.5 (no result: aSyn UTR inh) | Mdm2 MdmX conf inactive
COc1ccc(Nc2nc(N3CCOCC3)nc(N3CCOCC3)n2)cc1Cl	Mdm2 MdmX PPI 61 | Mdm2 MdmX conf inactive
COc1cc(OC)c2c(-c3cccc(-c4ccc(OC)c(OC)c4)c3)cc(=O)oc2c1	Mdm2 MdmX PPI 63 (no result: CSC inhib, aSyn UTR inh, Jurkat NFkB inh) | Mdm2 MdmX conf 52 | Full FLuc ctr 86
Cc1ccnc(NC(=O)Cc2ccc([N+](=O)[O-])cc2)c1	none (no result: CSC inhib)
O=C(N/N=C/c1ccc(Br)s1)c1ccncc1	none (no result: CSC inhib)
Cc1ccccc1C(=O)O/N=C/c1c(N2CCOCC2)n(C)c2ccccc12	aSyn UTR inh 87, Mdm2 MdmX PPI 53 | Mdm2 MdmX conf inactive
COc1ccc(CCNc2cc(C)nc3c(-c4ccccc4)cnn23)cc1OC	Mdm2 MdmX PPI 68.1 (no result: CSC inhib) | Mdm2 MdmX conf inactive
O=C(CCN1C(=O)/C(=C/c2cccs2)SC1=S)N1CCCCC1	Mdm2 MdmX PPI 68.1 | Mdm2 MdmX conf 52.0 | Full FLuc ctr 45.0
COc1ccc(S(=O)(=O)N2CCCC(C(=O)N3CCOCC3)C2)cc1Cl (stereo not drawn)	none
Fc1ccc(Nc2nc(-c3ccncc3)nc3ccccc23)cc1F	Mdm2 MdmX PPI 82 | Mdm2 MdmX conf 81 | Full FLuc ctr 64
